Compound activity (PubChem)
Shown is part of a subset that was picked to be rich in hits.
ERG Ets-DNA blk = inhibitors of human ERG Ets domain-DNA interaction; P11308; fluorescence polarization, His-ERG Ets domain / labelled DNA; Potency, µM (titrated, usually from 76.9 µM), for the others: at the highest dose FP activity, negative = inhibition, usual class: inhibitors; 0.028% of 370,000 active; active means well fitted inhibition curve with a large enough effect in the polarisation, with a control signal flat; inconclusive means small, poorly fitted or top-dose-only effect, or effect the other way, or a change in a side signal; inactive means no such curve, though single readings can be large or run the other way; the % refers to the polarisation;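 further: polarization taken with two DNA probes labelled with fluorescein and Texas red; potency means the concentration at half of the fitted maximal effect; % of control where 0% means no effect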
Target sequence (P11308 whole entry, looked up, the tested form may be a part): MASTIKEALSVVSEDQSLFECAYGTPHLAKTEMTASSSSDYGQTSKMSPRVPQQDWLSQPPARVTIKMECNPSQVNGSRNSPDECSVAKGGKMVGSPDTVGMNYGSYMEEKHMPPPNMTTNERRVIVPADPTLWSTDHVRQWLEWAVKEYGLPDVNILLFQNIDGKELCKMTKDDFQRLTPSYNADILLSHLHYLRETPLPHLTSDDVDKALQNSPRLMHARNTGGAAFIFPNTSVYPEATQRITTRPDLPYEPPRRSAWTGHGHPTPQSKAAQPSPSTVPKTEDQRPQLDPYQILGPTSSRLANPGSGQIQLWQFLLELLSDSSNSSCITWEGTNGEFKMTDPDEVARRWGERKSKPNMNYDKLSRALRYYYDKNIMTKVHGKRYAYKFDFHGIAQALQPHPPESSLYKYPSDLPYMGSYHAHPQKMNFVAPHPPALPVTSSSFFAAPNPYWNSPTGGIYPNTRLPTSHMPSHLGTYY
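His-tagged ERG Ets domain (1 uM in the protein solution; 300mM KCl, 50mM Tris-HCl, 1mM EDTA, 1mM DTT, pH 7.5) received compound, then a probe mix of 5 nM fluorescein-DNA and 100nM Texas-615-DNA. Fluorescence polarization was read for both dyes.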
CBFb RUNX1 block = inhibitors of human CBF-beta and RUNX1 interaction; AlphaScreen CBFb-His/RUNX1-biotin binding, biochemical; Potency, µM (doses to about 59.8 µM), for the others: at the top dose activity, negative = inhibition, most hits filed as inhibitors; 230,000 tested, under 10 active; further: % of control where 0% means no effect
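Proteins preincubated together for 20 min at RT before compound addition; 15 min later, nickel and streptavidin beads were added and left 90 min prior to AlphaScreen measurement.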
TRb-SRC2 inh = disrupts binding of human TR beta to SRC2. AID 1469. TRbeta-SRC2 peptide binding, fluorescence polarization; receptor liganded with 1 µM T3. Potency, µM (top dose mostly 106 µM), for inactives: at the highest dose activity change, negative = inhibition, actives largely listed as inhibitors. 0.065% of 280,000 active;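 further: potency means the concentration at half of the fitted maximal effect; plate controls were bound peptide for no effect and peptide without receptor for full effect; nearly all actives have a fitted effect of over 50% in size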
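Binding of a 20-amino-acid Texas Red SRC2 peptide (20 nM) to TRb ligand-binding domain (0.6 uM) with agonist T3 at 1 uM was followed by fluorescence polarization after a 5 hr room-temperature incubation.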
TexasRed fluor = counter-screen for TRb-SRC2 inhibitors: fluorescence interference. 0.29% of 280,000 active. AID 1479. Potency, µM (highest dose often 106 µM), for inactives: top-dose fluorescence change, negative = quenching. TRb/SRC2 Texas Red total fluorescence interference; active means well fitted curve in either direction with a large enough effect; inconclusive means small, poorly fitted or top-dose-only effect; further: potency means the concentration at half of the fitted maximal effect; on the % scale 0 is the no-effect control and ±100 the full control effect
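Human TRb ligand-binding domain at 0.6 uM with 20 nM Texas Red SRC2 peptide in Tris buffer containing 1 uM T3 and 5% DMSO, incubated with compound 5 h at ambient temperature. Total fluorescence (555/632 nm) calculated as parallel + 2 × perpendicular.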
GoLoco inh red = RGS12 GoLoco-Gai1 interaction inhibition | P63096 | Gai1:RGS12 GoLoco peptide FP, rhodamine, 10 min | Potency, µM (top dose mostly 61.6 µM), for the others: at the top dose activity, negative = inhibition, most hits filed as inhibitors | 0.44% of 230,000 active; active means well fitted inhibition curve with a large enough effect, not every such curve was filed as active; inactive means no such curve, though single readings can be large or run the other way; further: potency means the concentration at half of the fitted maximal effect; on the % scale 0 is the no-effect control and ±100 the full control effect; nearly all actives have a fitted effect of over 30% in size
Target sequence (P63096 whole entry, looked up): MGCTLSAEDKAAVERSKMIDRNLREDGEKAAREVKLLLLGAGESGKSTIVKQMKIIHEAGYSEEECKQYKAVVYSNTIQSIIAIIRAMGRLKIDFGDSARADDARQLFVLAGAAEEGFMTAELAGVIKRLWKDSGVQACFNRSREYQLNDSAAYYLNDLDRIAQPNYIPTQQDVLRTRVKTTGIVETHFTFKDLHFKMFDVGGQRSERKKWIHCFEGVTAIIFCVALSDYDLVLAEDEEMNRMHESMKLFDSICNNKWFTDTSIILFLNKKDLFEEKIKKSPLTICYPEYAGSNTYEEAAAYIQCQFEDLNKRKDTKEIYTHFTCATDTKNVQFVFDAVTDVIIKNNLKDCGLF
The depositor's hits bear a star; ? = inconclusive; · = no result given; ! = repeats disagree; [ ] = another dose, or the depositor's remark. Unless noted, the call rests on the fitted dose curve; in most records, active means well fitted curve in the direction sought with a large enough effect; inconclusive means small, poorly fitted or top-dose-only effect, or another doubt; inactive means no such curve, though single readings can be large; an effect the other way counts as inactive or inconclusive.

SMILES	ERG Ets-DNA blk	CBFb RUNX1 block	TRb-SRC2 inh	TexasRed fluor	GoLoco inh red
O=C(NO)c1ccccc1	·	4.1%[21.7 µM]	9.5%	-4.3%	28.2µM*
Oc1ccc(/C=N/n2c(COc3ccccc3)n[nH]c2=S)c(O)c1	-2.7%	·	·	·	·
CC[n+]1c(/C=C/N(C)c2ccccc2)oc2ccc(Cl)cc21	-10.3%	-14.1%	9.3%	2.3%	-8.0%
COc1ccc(CNC(=O)C2CCN(S(=O)(=O)c3ccc4nc5c(c(C(=O)O)c4c3)CC(C)CC5)CC2)cc1 (centres undefined)	-6.8%	·	-0.2%	-29.9%	·
CCOc1ccc(NC(=O)Cn2nc(-c3ccncc3)ccc2=O)cc1	-2.1%	·	0.6%	-7.7%	·
Cc1cc(=O)n(CC(=O)NC(C)c2ccccc2)c2c1c(C)nn2-c1cccc(F)c1 (centres undefined)	4.0%	·	-23.5%	251µM*[quencher]	·
C=CC[C@@H]1C=C[C@H](O/N=C\[C@@H](C)[C@H](OCc2ccccc2)C(C)C)[C@H](CO)O1	·	-10.8%[13.1 µM]	-2.8%[11.2 µM]	-3.6%[11.2 µM]	·
Nc1sccc1C(=O)c1ccc(Cl)cc1	·	-7.3%	-3.5%	-2.1%	5.9%
CC(C)CN(C(=O)COC(=O)CCCc1c[nH]c2ccccc12)c1c(N)n(Cc2ccccc2)c(=O)[nH]c1=O	8.8%	·	·	·	·
CCOc1cc(CNc2ccc(N(C)C)cc2)cc(Br)c1OCC(=O)NC(C)(C)C	-9.4%	-18.3%	39.8µM*	44.7µM*[fluorescent]	-13.5%
CCCCCCCC1CCC(=O)O1 (centres undefined)	·	·	8.2%[201 µM]	-3.2%[201 µM]	·
Cc1c2c(c(O)c3c(O)cccc13)C(=O)O[C@H]2C1C(N(C)C)C(O)=C(C(N)=O)C(=O)[C@H]1O (some centres undefined)	·	·	?	22.4µM*[quencher]	·
CCOC(=O)N1CCN(c2cc(NCCC(=O)O)c3c4c(onc24)-c2ccccc2C3=O)CC1	?	?	28.2µM*	12.6µM*[fluorescent]	141.6%
O=C(N/N=C/c1ccc(-c2ccc(S(=O)(=O)Nc3ncccn3)cc2)o1)c1cc2ccccc2cc1O	13.2%	·	?	15.8µM*[quencher]	25.1%
COc1ccc(NS(=O)(=O)c2ccc3[nH]c4c(c3c2)CCCC4)cc1OC	-3.2%	·	-0.8%	-0.1%	·
O=C(/C=C/c1ccc(O)c(O)c1)O[C@H](Cc1ccc(O)c(O)c1)C(=O)O	·	·	?	25.1µM*[quencher]	15.8µM*
Cc1ccc2occ(/C=N/NC(=O)c3ccc(O)cc3)c(=O)c2c1	17.0%	·	·	·	·
CC[C@H](C)[C@H](NC(=O)[C@@H](NC(=O)CNC(=O)[C@@H](N)CC(C)C)[C@@H](C)O)C(=O)N1CCC[C@H]1C(=O)NCC(=O)O	·	12.9%	4.7%	-0.1%	·
CCOc1ccc(NCc2cccn2-c2nnc(N3CCC(C(=O)NCCc4ccc(OCC)c(OCC)c4)CC3)s2)cc1	1.6%	·	-7.5%	-12.7%	·
COC(=O)CCC(=O)OC1(C)C(=O)C=C2C=C(C3CC3)N(CC(C)C)C=C2C1=O (centres undefined)	·	-2.7%[13.1 µM]	9.1%[11.2 µM]	1.1%[11.2 µM]	3.55µM*!
CCOC(=O)Cc1cc(=O)n2[nH]c(C)c(-c3ccccc3)c2n1	?	-11.5%	?	44.7µM*[fluorescent]	118.8%
CCCCc1ccc(NC(=O)Nc2cc(C)nn2C)cc1	31.6µM*	·	·	·	·
CCc1ccccc1NC(=O)c1cnc2sc(N3CCCC3)nn2c1=O	1.6%	·	-15.9%	35.5µM*[quencher]	·
COC(=O)CCC(=O)OC1(C)C(=O)C=C2C=C(C3CC3)N(CC3CC3)C=C2C1=O (centres undefined)	-9.8%	9.1%[13.1 µM]	4.0%[11.2 µM]	0.8%[11.2 µM]	-4.4%[14.2 µM]
CC1CCc2nc3ccc(S(=O)(=O)N4CCC(C(=O)NCc5ccccc5Cl)CC4)cc3c(C(=O)O)c2C1 (centres undefined)	10.0%	·	-9.8%	20µM*[quencher]	·
SMILES	ERG Ets-DNA blk	CBFb RUNX1 block	TRb-SRC2 inh	TexasRed fluor	GoLoco inh red
COc1ccc(NC(=O)c2ccco2)cc1NC(=O)c1ccc(C)cc1	-12.2%	-9.0%	8.1%	-2.3%	-8.2%
CC(=O)N1CCN(C(=S)c2cccc([N+](=O)[O-])c2)CC1	2.2%	1.5%	7.6%	-2.3%	-0.3%
O=C(Cn1c(=O)oc2cccnc21)Nc1ccccc1Oc1ccc(Cl)cc1Cl	9.0%	5.9%	-4.6%	-4.9%	5.3%
COc1ccc(-c2cc(C(F)(F)F)n3nc(C(=O)Nc4cccc(Cl)c4Cl)cc3n2)cc1OC	5.8%	·	-25.2%[53 µM]	0.0355µM*[quencher]	·
Cc1cccc(NC(=O)CN2C(=O)c3cccnc3Oc3ccc(Cl)cc32)c1C	-0.6%	·	2.9%	8.6%	·
CCCCc1ccc(NC(=O)Nc2cnccn2)cc1	-14.8%	·	·	·	·
Cc1[nH]n(-c2ccccc2)c(=O)c1C=Nc1ccc(S(=O)(=O)N=C(N)N)cc1	-5.5%	3.3%	2.1%	1.4%	-3.3%
CCOC(=O)[C@H](CCc1ccccc1)N[C@@H](C)C(=O)N1[C@H](C(=O)O)C[C@H]2CCC[C@@H]21	·	-4.5%[21.7 µM]	4.1%	-1.2%	8.91µM*
CCCCOCCOCCOC(C)=O	·	·	2.4%[201 µM]	-5.2%[201 µM]	·
COc1ccc(NC(=O)c2ccco2)cc1NC(=O)c1ccc(OC(C)C)cc1	-2.6%	·	-12.4%	0.355µM*[quencher]	·
CCc1ccccc1NC(=O)CN1C(=O)c2cccnc2Oc2ccc(Cl)cc21	7.4%	·	-5.6%	14.1µM*[quencher]	·
Cc1ccc(C)c(NC(=O)C(c2ccccc2)N2Cc3ccccc3C2=O)c1 (centres undefined)	-2.6%	·	-29.0%	100µM*[quencher]	·
COc1cc(SSc2cc(OC)cc([N+](=O)[O-])c2N)c(N)c([N+](=O)[O-])c1	-0.3%	-17.0%	3.8%	-2.7%	10µM*
CCCN1C(=O)C(=O)c2cc(Cl)ccc21	-4.3%	·	·	·	·
CCOc1ccc(NCc2cccn2-c2nnc(N3CCC(C(=O)NCCc4ccc(OC)c(OC)c4)CC3)s2)cc1	0.3%	·	-8.1%	35.5µM*[quencher]	·
CCn1c(C(=O)N2CCC(C(=O)NCCc3ccc(OC)cc3OC)CC2)cc2sccc21	-0.4%	·	-9.7%	22.4µM*[quencher]	·
COCCCNC(=O)C1CCN(C(=O)c2cc3sccc3n2Cc2ccc(Cl)cc2)CC1	-0.2%	·	-0.7%	?	·
CCc1n[nH]c(=S)n1/N=C/c1ccc(N(C)c2ccccc2)cc1	5.01µM*	-8.9%	7.5%	1.7%	11.7%
CCCCCc1ccc(OCCC[n+]2ccccc2)c(CCCCC)c1	-13.4%	-7.5%	70.8µM*	-11.2%	8.5%
COc1ccc(C(=O)NC(=S)NNC(=O)Cc2cccs2)cc1	-1.2%	-16.6%	-12.2%	-2.2%	2.7%
CN(C)Cc1cc(O)c(CN(C)C)cc1O	-11.9%	?	-25.8%	?	3.98µM*
CCC(C)(C)C(=O)Nc1cc([N+](=O)[O-])ccc1F	-4.9%	-6.5%	-21.5%[53 µM]	0.1µM*[quencher]	-8.6%
Cc1[nH]n(-c2ccccc2)c(=S)c1C=Nc1ccc([N+](=O)[O-])cc1	-9.1%	0.7%	-1.9%	0.7%	12.6µM*
CCc1ccc(N(CC(=O)NCCc2ccccc2)C(=O)CCC(=O)Nc2ccccn2)cc1	3.4%	·	·	·	·
O=C(O)c1ccc(O)cc1O	16.7%	11.5%[21.7 µM]	3.8%	-0.7%	-10.0%
COc1ccc(OC)c(CNC(=O)c2ccc(Sc3ccc(Cl)cc3)c(NC(C)=O)c2)c1	-1.9%	·	2.4%	-1.4%	·
COc1ccc(-c2cc(OC(=O)c3cccc(Cl)c3)c3c(C)oc(C)c3c(=O)c2)cc1OC	6.0%	·	-11.7%	4.4%	·
